# Results taken from PubChem BioAssay (Tox21).
# A number with no mark means an inactive call. Inconclusive results are not listed. Where a call stands in place of a potency, no number is given. Activity calls are given as the source filed them. Unless noted, calls follow the shape of the dose curve; as a rule, active = well fitted curve in the direction sought with a large enough effect in the repeat runs; inconclusive = weak or mixed curves; inactive = no such curve, though single readings can be large; an effect the other way counts as inactive or inconclusive.
# How the values were obtained:
# [1] = qHTS assay to identify small molecule antagonists of the androgen receptor (AR) signaling pathway using the MDA cell line in the presence of 0.5 nM R1881 - cell viability counter screen (AID 1259242); conditions: MDA-kb2 viability, CellTiter-Fluor protease fluorescence, 16 h; series mostly up to 92.4 µM; also: nearly all actives have a fitted effect of over 45% in size; also: potency is read from the fitted curve at half-maximal effect
# Summary of the method: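 Live-cell protease activity was measured by CellTiter-Fluor fluorescence after 30 min. Before that, MDA-kb2 MMTV-luciferase cells had 16 hr at 37C without CO2, exposed to test compounds and 0.5 nM R1881 final.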
# [2] = molecular target: Estrogen receptor (Homo sapiens) (UniProt P03372); experiment: qHTS assay to identify small molecule antagonists of the estrogen receptor alpha (ER-alpha) signaling pathway using the BG1 cell line in the presence of 0.1 nM 17-beta-estradiol (AID 1259244); conditions: VM7Luc4E2 (BG1) ERE-luciferase, antagonist mode, 0.1 nM E2, 22 h; series mostly up to 92.4 µM; also: nearly all actives have a fitted effect of over 50% in size; also: potency is read from the fitted curve at half-maximal effect
# Summary of the method: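 Luciferase luminescence (ONE-Glo, 30 min at room temperature) was read after 22 hr at 37C exposure to compounds plus 17beta-estradiol at 0.1 nM final. Cells were VM7Luc4E2 with endogenous ER-alpha and an ERE-driven luciferase, pre-cultured 5 days in hormone-depleted medium.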
# [3] = qHTS assay to identify small molecule HDAC inhibitors (AID 1259364); conditions: HCT-116 HDAC-Glo I/II luminescence, 2 h; series mostly up to 92.4 µM; also: top concentration of the series differs between compounds; nearly all actives have a fitted effect of over 45% in size
# Summary of the method: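 Luminescence read after 30 min room-temperature HDAC-Glo incubation measures cellular class I/II HDAC activity. Compounds were applied for 2 hr at 37 C to HCT-116 wild-type cells seeded the day before.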
# [4] = qHTS assay to identify small molecule HDAC inhibitors - cell viability counter screen (AID 1259365); conditions: HCT-116 viability, CellTiter-Glo ATP luminescence, 2 h; series mostly up to 92.4 µM; also: nearly all actives have a fitted effect of over 50% in size
# Summary of the method: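 Counter screen in wild-type HCT-116 cells: compounds dissolved in DMSO are pin-transferred onto overnight-plated cells and left 2hr at 37C. ATP-based CellTiter-Glo luminescence then measures viable cells.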
# [5] = qHTS assay to identify small molecule agonists of the sonic hedgehog signaling (Shh) pathway - cell viability counter screen (AID 1259366); conditions: NIH/3T3 Gli1-Luc viability, CellTiter-Fluor, 24 h; series mostly up to 92.4 µM; also: nearly all actives have a fitted effect of over 50% in size; also: potency is read from the fitted curve at half-maximal effect
# Summary of the method: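 Cells are plated at 2,000 per well and left 4hr at 37C, 5% CO2 before compound addition. After 23hr of treatment, CellTiter-Fluor reagent is added for 1hr at 37C and fluorescence is measured.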
# [6] = qHTS assay to identify small molecule antagonists of the sonic hedgehog signaling (Shh) pathway - cell viability counter screen (AID 1259367); conditions: NIH/3T3 Gli1-Luc viability, CellTiter-Fluor, 24 h; series mostly up to 92.4 µM; also: nearly all actives have a fitted effect of over 55% in size; also: potency is read from the fitted curve at half-maximal effect
# Summary of the method: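 Fluorescence read-out (CellTiter-Fluor, 1 hr at 37C) taken after 23 hr compound treatment of 3T3 Gli1-Luc cells stimulated with conditioned medium. Cells were seeded at 2,000 per well and pre-incubated 4 hr.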
# [7] = qHTS assay to identify small molecule agonists of the sonic hedgehog signaling (Shh) pathway (AID 1259368; calls by dose curve;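 also: NIH/3T3-derived 3T3Gli1-Luc cells carrying a stable Gli1-driven firefly luciferase reporter; nearly all actives have a fitted effect of over 15% in size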); conditions: NIH/3T3 Gli1-Luc reporter, luciferase, 24 h; series mostly up to 92.4 µM
# Summary of the method: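 Luminescence was read after 30 min at room temperature with luciferase reagent. Before that, 3T3Gli1-Luc cells (NIH/3T3 clone, stable Gli1-Luc reporter; 2,000/well) were exposed to compounds for 24 hr at 37C, 5% CO2, compounds being added 4 hr post-plating.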
# [8] = molecular target: Androgen receptor (Homo sapiens) (UniProt P10275); experiment: qHTS assay to identify small molecule antagonists of the androgen receptor (AR) signaling pathway using the MDA cell line in the presence of 0.5 nM R1881 (AID 1259243); conditions: MDA-kb2 MMTV-luciferase, R1881 0.5 nM, 16 h; series mostly up to 92.4 µM; also: nearly all actives have a fitted effect of over 50% in size
# Summary of the method: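 Luminescent reporter readout (ONE-Glo, 30 min, room temperature) after 16 hr co-treatment of MDA-kb2 cells with test compounds and 0.5 nM R1881 final, at 37C without CO2. The MMTV-driven luciferase responds to both AR and GR.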
# [9] = qHTS assay to identify small molecule antagonists of the sonic hedgehog signaling (Shh) pathway (AID 1259369; calls by dose curve; also: nearly all actives have a fitted effect of over 45% in size; also: potency is read from the fitted curve at half-maximal effect); conditions: NIH/3T3 Gli1-Luc reporter, Shh antagonist, luminescence 24 h; series mostly up to 92.4 µM
# Summary of the method: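 Antagonist mode: compound added to 3T3 Gli1-Luc cells followed by conditioned-medium stimulation, 24 h at 37 C, 5% CO2. Inhibition taken as loss of Gli1-driven luciferase luminescence.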
# Estrogen receptor (Homo sapiens), sequence (P03372 whole entry, looked up): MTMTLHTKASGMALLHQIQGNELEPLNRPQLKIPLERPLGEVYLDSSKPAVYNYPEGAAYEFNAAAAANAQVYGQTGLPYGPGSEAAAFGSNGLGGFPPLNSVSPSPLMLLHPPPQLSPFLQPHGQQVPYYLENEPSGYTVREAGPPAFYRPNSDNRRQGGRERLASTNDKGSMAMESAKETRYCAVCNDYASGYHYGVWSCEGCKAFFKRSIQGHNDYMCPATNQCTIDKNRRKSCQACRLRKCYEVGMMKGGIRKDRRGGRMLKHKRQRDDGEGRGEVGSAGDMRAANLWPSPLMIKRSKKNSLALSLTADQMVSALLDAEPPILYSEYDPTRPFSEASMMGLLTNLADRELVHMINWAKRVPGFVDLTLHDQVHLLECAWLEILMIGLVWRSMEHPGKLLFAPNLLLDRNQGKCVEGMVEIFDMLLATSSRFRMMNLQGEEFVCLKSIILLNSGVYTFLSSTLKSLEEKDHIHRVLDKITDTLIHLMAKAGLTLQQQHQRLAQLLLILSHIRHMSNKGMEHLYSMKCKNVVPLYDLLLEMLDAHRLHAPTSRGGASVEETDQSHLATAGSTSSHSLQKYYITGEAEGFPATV
# Androgen receptor (Homo sapiens), sequence (P10275 whole entry, looked up): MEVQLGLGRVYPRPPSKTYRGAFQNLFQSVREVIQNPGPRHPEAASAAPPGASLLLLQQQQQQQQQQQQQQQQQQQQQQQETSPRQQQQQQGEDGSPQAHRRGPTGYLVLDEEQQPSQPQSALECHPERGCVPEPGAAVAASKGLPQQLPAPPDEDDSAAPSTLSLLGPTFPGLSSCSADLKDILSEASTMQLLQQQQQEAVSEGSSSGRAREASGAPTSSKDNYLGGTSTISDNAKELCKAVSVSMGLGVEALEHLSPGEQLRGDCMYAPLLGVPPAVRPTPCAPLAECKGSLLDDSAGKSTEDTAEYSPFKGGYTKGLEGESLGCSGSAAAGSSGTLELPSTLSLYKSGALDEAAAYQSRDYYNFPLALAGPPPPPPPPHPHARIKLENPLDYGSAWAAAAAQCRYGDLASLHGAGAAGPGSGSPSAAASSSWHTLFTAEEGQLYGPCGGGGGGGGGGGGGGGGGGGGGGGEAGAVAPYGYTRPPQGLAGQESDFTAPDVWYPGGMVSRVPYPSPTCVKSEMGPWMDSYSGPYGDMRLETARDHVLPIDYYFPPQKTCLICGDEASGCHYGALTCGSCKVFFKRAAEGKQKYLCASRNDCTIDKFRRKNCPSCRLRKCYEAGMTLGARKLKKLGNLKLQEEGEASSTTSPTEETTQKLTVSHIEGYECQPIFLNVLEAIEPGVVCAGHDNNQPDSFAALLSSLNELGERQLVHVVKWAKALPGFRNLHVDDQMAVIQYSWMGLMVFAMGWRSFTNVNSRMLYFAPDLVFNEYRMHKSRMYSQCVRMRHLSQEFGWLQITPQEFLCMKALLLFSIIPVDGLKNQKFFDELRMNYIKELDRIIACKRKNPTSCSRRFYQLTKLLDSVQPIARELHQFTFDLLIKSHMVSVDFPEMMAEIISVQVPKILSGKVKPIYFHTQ
smiles,measurement,setting,value
Cc1cncc(C)c1,Potency,[1],inactive
same,Potency,[2],inactive
same,Potency,[3],inactive
same,Potency,[4],inactive
same,Potency,[5],inactive
same,Potency,[6],inactive
same,Potency,[7],inactive
N[C@@H](CSSC[C@H](N)C(=O)O)C(=O)O,"viability change, negative = cytotoxic",[1],-1.71% [at 0.349 µM]
same,"activity, negative = inhibition",[8],4.74% [at 0.349 µM]
same,"viability change, negative = cytotoxic",[5],13.4% [at 0.349 µM]
same,activity change,[7],"-0.169% [at 0.349 µM, hits give high values]"
C/C=C/C(=O)Oc1c(CCCCCC(C)C)cc([N+](=O)[O-])cc1[N+](=O)[O-],Potency,[1],15.4 µM (active)
same,Potency,[2],4.33 µM (active)
same,Potency,[3],inactive
same,Potency,[5],61.1 µM (active)
same,Potency,[6],54.5 µM (active)
same,Potency,[7],inactive
CCCCCCCC/C=C/CCCOC(C)=O,Potency,[1],inactive
same,Potency,[2],inactive
same,Potency,[3],inactive
same,Potency,[4],inactive
same,Potency,[5],inactive
same,Potency,[6],inactive
same,Potency,[7],inactive
same,Potency,[9],48.6 µM (active)
CCc1cccc(C)c1,Potency,[1],inactive
same,Potency,[2],inactive
same,Potency,[4],inactive
same,Potency,[5],inactive
same,Potency,[6],inactive
same,Potency,[7],inactive
same,Potency,[9],inactive
NC1(c2ccc(-c3nc4ccn5c(=O)[nH]nc5c4cc3-c3ccccc3)cc2)CCC1,Potency,[1],33.5 µM (active)
same,Potency,[2],inactive
same,Potency,[3],inactive
same,Potency,[4],inactive
same,Potency,[5],13.3 µM (active)
same,Potency,[7],inactive
same,Potency,[9],0.0944 µM (active)
O=C1OC(=O)c2cccc3cccc1c23,Potency,[1],inactive
same,Potency,[2],inactive
same,Potency,[3],inactive
same,Potency,[4],inactive
same,Potency,[5],inactive
same,Potency,[6],inactive
same,Potency,[7],inactive
same,Potency,[9],inactive
CCC(C)C(=O)OC (configuration not stated),Potency,[1],inactive
same,Potency,[2],inactive
same,Potency,[3],inactive
same,Potency,[4],inactive
same,Potency,[5],inactive
same,Potency,[6],inactive
same,Potency,[7],inactive
same,Potency,[9],inactive
C/C=C/C(=O)C1=C(C)CCCC1(C)C,Potency,[1],inactive
same,Potency,[2],inactive
same,Potency,[4],inactive
same,Potency,[5],inactive
same,Potency,[6],inactive
same,Potency,[7],inactive
CCOC(=O)COc1ccc(C)cc1,Potency,[1],inactive
same,Potency,[2],inactive
same,Potency,[3],inactive
same,Potency,[5],inactive
same,Potency,[6],inactive
same,Potency,[7],inactive
same,Potency,[9],inactive
Cc1ccc2ccc3cccc4ccc1c2c34,Potency,[1],inactive
same,Potency,[2],inactive
same,Potency,[3],inactive
same,Potency,[4],inactive
same,Potency,[5],inactive
same,Potency,[6],inactive
same,Potency,[7],inactive
same,Potency,[9],inactive
CCCCCCCCCCc1ccccc1,Potency,[1],inactive
same,Potency,[2],inactive
same,Potency,[3],inactive
same,Potency,[4],inactive
same,Potency,[5],inactive
same,Potency,[6],inactive
same,Potency,[7],inactive
same,Potency,[9],inactive
O=S(O)O,"viability change, negative = cytotoxic",[1],4.5% [at 19 µM]
same,"activity change, negative = inhibition",[2],-4.06% [at 19 µM]
same,"activity change, negative = inhibition",[3],2.9% [at 19 µM]
same,"activity change, negative = cytotoxicity",[4],2.88% [at 19 µM]
same,"viability change, negative = cytotoxic",[5],2.93% [at 19 µM]
same,"viability change, negative = cytotoxic",[6],0.928% [at 19 µM]
same,activity change,[7],"-1.4% [at 18.9 µM, hits give high values]"
same,"activity change, negative = inhibition",[9],12.9% [at 19 µM]
CC(CN(C)C)CN1c2ccccc2CCc2ccccc21 (configuration not stated),Potency,[1],inactive
same,Potency,[2],inactive
same,Potency,[3],inactive
same,Potency,[5],inactive
same,Potency,[6],inactive
same,Potency,[7],inactive
same,Potency,[9],2.37 µM (active)
O=C1OC(=O)c2ccc3c4c(ccc1c24)C(=O)OC3=O,Potency,[1],inactive
same,Potency,[2],inactive
same,Potency,[3],inactive
same,Potency,[4],inactive
same,Potency,[5],inactive
same,Potency,[6],inactive
same,Potency,[7],inactive
same,Potency,[9],inactive
